We go through 98 compounds from PubChem BioAssay AID485364 (National Center for Advancing Translational Sciences (NCATS), 2010).

The campaign covered roughly 360,000 compounds. About 11,000 (3.1%) were called active. A call without a number means that no potency is given here. Inconclusive results (about 4%) are left out. The sample holds actives, similar compounds and a random draw of the others, so the mix is not that of the screen. Calls come from the whole dose curve; as a rule, active = well fitted inhibition curve with a large enough effect; inconclusive = small, poorly fitted or top-dose-only effect; inactive = no such curve, though single readings can be large or run the other way.
Potency is the fitted concentration of half-maximal effect.

This experiment concerns the target Schistosoma mansoni thioredoxin glutathione reductase (TGR) (UniProt Q962Y6). Kind of experiment: qHTS Assay for the Inhibitors of Schistosoma Mansoni Peroxiredoxins. Note: nearly all actives have a fitted effect of over 60% in size. The settings on record: purified TGR, DTNB reduction, TNB absorbance 405 nm; series mostly up to 114 µM. The method, boiled down: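 First, TGR (20 nM dispensed) and NADPH were mixed with compound. Second, a 15 min room-temperature incubation followed. Third, further NADPH and then DTNB were added to start the reaction. Finally, TNB absorbance was monitored kinetically.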
(In general: qHTS replaces the single test concentration by a dilution series.)
As to `CN(C)S(=O)(=O)c1cc(NC(=O)CN2C(=O)NC3(CCCc4ccccc43)C2=O)ccc1Cl` (stereo not drawn), the Potency entry is “inactive”.

On to `CN(CCOc1ccccc1)C(=O)c1cc(-c2ccco2)nc2ccccc12`, for which the Potency was 3.16 µM (active).

As to `Cc1ccc(N2CC(c3nnc(Cc4ccccc4Cl)o3)CC2=O)cc1` (stereo not drawn), the Potency result was “inactive”.

Turning to `O=C(O)CCC(=O)N(Cc1ccco1)c1nc(-c2ccccc2)cs1`, the Potency was 44.7 µM (active).

For the compound `COC(=O)c1ccc(NC(=O)C(C)N2C(=O)c3ccccc3C2=O)cc1` (stereo not drawn), the Potency entry was “inactive”.

Regarding `CCOC(=O)c1cc2c(=O)n3ccccc3nc2n(CC2CCCO2)c1=NC(=O)c1ccccc1Br` (stereo not drawn), the Potency result was “inactive”.

As to `Oc1ccc(CNc2ccccc2O)cc1`, the Potency was 20 µM (active).

As to `O=C(/C=C/c1ccccc1)N1CCN(Cc2cc(=O)n3nc(-c4ccccc4F)sc3n2)CC1`, the Potency result was “inactive”.

Take `Cc1cccc(C(=O)Nc2ccc(-c3nc4ncccc4o3)cc2C)c1`: the Potency entry is “inactive”.

For `CC1CCC(NS(=O)(=O)c2ccc3c(c2)n(C)c(=O)c(=O)n3C)CC1` (stereo not drawn), the Potency entry is “inactive”.

As to `CCOC(=O)N1CCN(CC(=O)c2ccc3c(c2)CCN3)CC1`, the Potency result was “inactive”.

Take `Cc1onc(C(=O)Nc2ccc3c(c2)OCO3)c1[N+](=O)[O-]`: the Potency entry is “inactive”.

With `CCN1CCC(N(Cc2ccc(F)cc2)C(=O)Nc2cc(C)ccc2C)CC1`, the Potency entry is “inactive”.

In the case of `COc1ccc(CNc2nc(-c3ccccc3)nn2C(=O)c2ccccc2OC)cc1`, the Potency entry was “inactive”.

`COc1ccc(-c2nc(CN3CCN(c4ncccn4)CC3)c(C)o2)cc1C`: the Potency result is “inactive”.

Take `CCn1c(=O)c(=O)[nH]c2c(=O)oc3ccc(S(=O)(=O)Nc4ccc(OC)cc4)cc3c21`: the Potency is 35.5 µM (active).

With `CCCCNC(=O)c1cc(-c2ccc(Cl)c(Cl)c2)on1`, the Potency entry was “inactive”.

`COc1ccc(C2C3=C(CCCC3=O)N(CC(=O)O)C3=C2C(=O)CCC3)cc1`: the Potency entry was “inactive”.

Take `CCc1nc2cccnc2n1-c1ccc(C(=O)O)cc1`: the Potency was 44.7 µM (active).

As for `O=C(NCCc1ccc(Cl)cc1)c1ccc2nc(CCc3ccccc3)oc2c1`, the Potency entry is “inactive”.

For the compound `Cc1ccc(NC(=O)CSc2nc3c(c(=O)[nH]2)CN(Cc2ccc4c(c2)OCO4)CC3)cc1C`, the Potency entry was “inactive”.

On to `CCOC(=O)C1CCN(c2ncnc3c2c(-c2ccccc2)cn3-c2cccc(C)c2)CC1`, for which the Potency result was “inactive”.

For `COc1ccc(CC(=O)N2CC(=O)Nc3ccc(Br)cc3C2c2ccc(F)cc2)cc1OC` (stereo not drawn), the Potency entry was “inactive”.

As to `O=C(Nc1ncc2c(n1)CC(c1ccco1)CC2=O)c1ccc(Cl)cc1` (stereo not drawn), the Potency is 44.7 µM (active).

In the case of `Cc1cccc(N(Cc2ccccc2)C(=O)c2ccccc2F)c1`, the Potency entry was “inactive”.

Take `CCc1ccccc1NC(=O)CSc1nc(C)c(C(=O)Nc2ccccc2)c(-c2ccc(Cl)cc2)c1C#N`: the Potency result is “inactive”.

For `CO/N=C(\C(=O)N[C@@H]1C(=O)N2C(C(=O)O)=C(COC(C)=O)CS[C@H]12)c1csc(N)n1` (stereo in doubt), the Potency entry was “inactive”.

`Cc1c(Cl)cccc1NC(=O)NCCCN1CCCC1=O`: the Potency entry is “inactive”.

Consider `Cc1ccc(Nc2c(-c3ccc(C)s3)nc3ccccn23)cc1`, for which the Potency entry is “inactive”.

On to `CC(C)Oc1ccc(CNC(=O)C2CCN(c3nc4ccccc4n(C)c3=O)CC2)cc1`, for which the Potency entry was “inactive”.

Consider `Cc1ccc(CCNC(=O)Cn2c(-c3cccs3)cc3cc(F)ccc32)cc1`, for which the Potency result is “inactive”.

For `CCOC(=O)c1c(S(=O)(=O)N2CCC(C(=O)NCc3ccccc3OC)CC2)c(C)n(C)c1C`, the Potency result was “inactive”.

In the case of `Cc1ccc(OCc2nnc(SC3CCc4ccccc4C3=O)n2C)cc1` (stereo not drawn), the Potency was 17.8 µM (active).

With `COc1ccc(OC)c(NC(=O)Cc2cccs2)c1`, the Potency entry was “inactive”.

With `CCOc1c(CNCc2ccc(C(=O)O)cc2)cccc1OC`, the Potency entry was “inactive”.

As to `Cc1cc(C)c(OCC(=O)N/N=C/c2ccco2)c(C)c1`, the Potency result was “inactive”.

Take `COc1ccc(C2C=C(c3ccc(Br)cc3)Nc3nc(NS(C)(=O)=O)nn32)cc1` (stereo not drawn): the Potency is 22.4 µM (active).

In the case of `CCCCNc1ccc(-c2nc(-c3ccncc3)no2)cc1[N+](=O)[O-]`, the Potency result was “inactive”.

Take `CCOc1ccccc1NC(=S)NC(=O)CCc1ccccc1`: the Potency was 7.94 µM (active).

For `CCOC(=O)c1ccccc1NC(=O)c1sc2nc(-c3ccc(F)cc3)cn2c1C`, the Potency result was “inactive”.

`Cc1cc(C)cc(C(=O)NC2C(=O)N3C(C(=O)O)=C(CSc4nnc(C)s4)CSC23)c1` (stereo not drawn): the Potency was 5.01 µM (active).

Turning to `COc1ccc(S(=O)(=O)Nc2cc3c(C(=O)OC(C)C)c(C)oc3c3ccccc23)cc1`, the Potency entry was “inactive”.

With `CCCC(=O)Nc1ccc(NC(=O)c2sc3ccccc3c2Cl)cc1`, the Potency result was “inactive”.

`Cc1ccc(S(=O)(=O)c2nc(-c3ccco3)oc2SCC(=O)Nc2ccc(F)cc2)cc1`: the Potency entry is “inactive”.

In the case of `COC1=C(N2CCOCC2)C(=O)c2ccccc2C1=O`, the Potency is 17.8 µM (active).

Consider `COc1ccc(NC(=O)c2cc3cc(C)ccc3n2C)cc1`, for which the Potency result is “inactive”.

As to `C=CCn1c(SCC(=O)NCCCO)nc2sc3c(c2c1=O)CCC3`, the Potency entry was “inactive”.

For the compound `CC1CN(S(=O)(=O)c2ccc(C(=O)Nc3sccc3C(N)=O)cc2)CC(C)O1` (stereo not drawn), the Potency entry is “inactive”.

With `N#CC1=C(N)Oc2c(ccc3cccnc23)C1c1ccncc1` (stereo not drawn), the Potency entry was “inactive”.

Take `COc1ccccc1N1CCN(c2ncnc3onc(-c4cccc(Cl)c4)c23)CC1`: the Potency entry is “inactive”.

Turning to `Cc1cccc(C(=O)Nc2ccc(S(=O)(=O)N3CCCCC3c3cccnc3)cc2)c1` (stereo not drawn), the Potency entry was “inactive”.

On to `Cc1nn(C(C)C(=O)NCCc2ccccc2)c(=O)c2c1sc1ccccc12` (stereo not drawn), for which the Potency result was “inactive”.

As for `CON(C)S(=O)(=O)c1ccc2c(c1)NC(=O)C1CCCN21` (stereo not drawn), the Potency was 12.6 µM (active).

With `Cc1ccc(C(=O)NC(=S)NCc2cccnc2)cc1`, the Potency result is “inactive”.

Take `COc1ccc(-c2noc(CCC(=O)N(C)c3ccccc3C)n2)cc1`: the Potency entry is “inactive”.

On to `OC(COCc1ccco1)CN1CCN(c2ccccc2)CC1` (stereo not drawn), for which the Potency result was “inactive”.

As for `CC(C)c1ccc(S(=O)(=O)Nc2ccc(O)c(Sc3nc4ccccc4s3)c2)cc1`, the Potency entry is “inactive”.

Take `Cn1c(COc2ccccc2C(C)(C)C)nc2ccccc21`: the Potency entry was “inactive”.

Regarding `COc1ccc(CN2CCCC(N3CCc4ccccc4C3)C2)c(O)c1` (stereo not drawn), the Potency result was “inactive”.

For `COC(=O)c1ccc(OC)c(Cn2c(=O)n(Cc3ccccc3)c(=O)c3c2c2cc(OC)ccc2n3C)c1`, the Potency result is “inactive”.

For `Cc1c(NC(=S)NCc2ccc(F)cc2)cccc1[N+](=O)[O-]`, the Potency result was “inactive”.

Turning to `CCOC(=O)c1c(NC(=S)NC(=O)/C=C/c2cccs2)sc(C)c1C`, the Potency entry is “inactive”.

As for `CC(=O)N(C1=C(Cl)C(=O)c2ccccc2C1=O)c1ccc(C(=O)O)cc1`, the Potency was 0.224 µM (active).

On to `CC(C)c1ccc(C2CC(=O)N3CN(C4CCCCC4)CSC3=C2C#N)cc1` (stereo not drawn), for which the Potency is 6.31 µM (active).

Take `Cc1cc(C)cc(NS(=O)(=O)c2ccc(-c3cc(C)no3)s2)c1`: the Potency entry was “inactive”.

Take `COc1ccc(N2CCN(C3=NS(=O)(=O)C(c4cccc(Br)c4)=C3C)CC2)cc1`: the Potency result was “inactive”.

On to `O=C(NCC(c1ccco1)S(=O)(=O)c1cccs1)c1ccc(F)cc1` (stereo not drawn), for which the Potency was 7.08 µM (active).

Turning to `Cc1sc2ncn(CC(=O)N3CCN(c4ccc(F)cc4)CC3)c(=O)c2c1S(=O)(=O)N1CCN(c2ncccn2)CC1`, the Potency result is “inactive”.

As to `Cc1ccc(-n2ncc3c(NCCCn4ccnc4)ncnc32)cc1Cl`, the Potency result was “inactive”.

Regarding `CN(C)c1ccc(NC(=O)CSc2nc(-c3ccco3)cc(C(F)(F)F)n2)cc1`, the Potency result is “inactive”.

As to `O=C(CCN1CCCCC1)N=Nc1c(O)[nH]c2ccccc12`, the Potency is 11.2 µM (active).

Regarding `O=C(c1c(Cl)nc2sccn12)N1CCCc2ccccc21`, the Potency entry is “inactive”.

Regarding `COC(=O)c1ccc(CSc2ccc3nnc(-c4ccccc4)n3n2)o1`, the Potency is 56.2 µM (active).

On to `COc1ccc(OCC(=O)OCCN(C)C)cc1`, for which the Potency entry is “inactive”.

On to `CCOC(=O)C(=O)Nc1nc(-c2ccccc2)c(CC)s1`, for which the Potency entry is “inactive”.

`CCc1ccc(NC(=O)CN2C(=O)C(c3ccccc3)=NC23CCCCCC3)cc1`: the Potency entry was “inactive”.

`O=C(NCC12CC3CC(CC(C3)C1)C2)c1cc2nc(-c3ccccc3)cc(C(F)(F)F)n2n1`: the Potency entry is “inactive”.

For the compound `CCN(Cc1ccccc1)C(=O)c1cn(-c2cccc(OC)c2)c(=O)c2ccccc12`, the Potency entry was “inactive”.

On to `COc1ccc(CC(=O)NCCc2sc3nc(-c4ccc(OC)cc4)nn3c2C)cc1`, for which the Potency entry is “inactive”.

Turning to `Cc1cccc(NC(=O)CSc2nc(-c3ccco3)cc(C(F)(F)F)n2)c1C`, the Potency result is “inactive”.

For the compound `Cc1cccc(N2CCN(C(=O)CCn3c(=O)c4cccn4c4cccnc43)CC2C)c1` (stereo not drawn), the Potency result was “inactive”.

For `COc1cc2ccccc2cc1C(=O)Nc1cccc(-c2nc3ccccc3o2)c1`, the Potency result is “inactive”.

On to `O=c1cc(CO)oc(C(Nc2cccc(C(F)(F)F)c2)c2ccccn2)c1O` (stereo not drawn), for which the Potency is 11.2 µM (active).

On to `CCOC(=O)c1cc(-c2ccccc2)n(CCC(=O)Nc2ccccc2CC)c1C`, for which the Potency entry is “inactive”.

Turning to `CCOC(=O)c1ccc(NC(=O)Cn2c(=O)n(-c3ccc(C)cc3)c(=O)c3c2cnn3C)cc1`, the Potency entry is “inactive”.

As for `CCCCc1nn2c(=O)cc(COC(=O)c3ccccc3NC(=O)C(C)(C)C)nc2s1`, the Potency entry was “inactive”.

Take `CCOC(=O)c1cc(-c2ccc(OC)c(S(=O)(=O)Nc3ccc(OC)cc3OC)c2)on1`: the Potency result was “inactive”.

For the compound `CCC(=O)N1c2ccccc2CC1C(=O)N1CCN(c2ccccc2)CC1` (stereo not drawn), the Potency entry is “inactive”.

For `CCN1C(=O)[C@H]2[C@@H](c3ccc(-c4ccc(F)cc4)cc3)N[C@@](Cc3ccccc3)(C(=O)OC)[C@H]2C1=O`, the Potency result is “inactive”.

With `COC(=O)COc1cc(C)cc2oc(=O)c3c(c12)CCCC3`, the Potency result is “inactive”.

Consider `COC(=O)c1sccc1NC(=O)CCC1CCCC1`, for which the Potency entry is “inactive”.

With `O=C(CCS(=O)(=O)c1ccccc1Cl)Nc1ccc(S(=O)(=O)Nc2ncccn2)cc1`, the Potency is 14.1 µM (active).

`CCOc1ccc(CNC(=O)C2CCCN(S(=O)(=O)N(CC)c3ccc(OCC)cc3)C2)cc1` (stereo not drawn): the Potency entry was “inactive”.

As to `Cc1cccc(C)c1NC(=O)CS(=O)CC(=O)N1CCN(c2ccccc2)CC1` (stereo not drawn), the Potency result is “inactive”.

As for `CC1(C)CCSC(/C=C/c2ccccc2)=N1`, the Potency was 17.8 µM (active).

Turning to `COc1ccc(-c2nc3sc(CCNC(=O)C(C)(C)C)c(C)n3n2)cc1`, the Potency result is “inactive”.

Take `O=S(=O)(NCc1ccccc1)c1ccc(S(=O)(=O)N2CCCC2)cc1`: the Potency entry was “inactive”.

Take `COc1ccccc1/C=C/C(=O)NC1CC2CCC1C2` (stereo not drawn): the Potency entry is “inactive”.
